According to the supplement of paper PMC6555819:

test system: RARb:RXRa (NR concentration 270 nM, RXRa partner concentration 90 nM); test: PBM binding z-score (relative to random genomic background probes); higher = stronger binding; sequences stand for … in GC…GCGATTGACAGCGTAGAATGAAGG
Method in brief: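 The probes on custom Agilent 4×180K protein-binding microarrays were double-stranded, with 34-nt variable regions bearing direct-repeat seeds, single-nucleotide variants, half-site ablations and random human genomic background sequences. Incubation lasted 1 h with ligand-free nuclear receptor dimers in PBS pH 7.4, 2% milk, 0.02% Triton X-100, 1 mM DTT, 0.2 mg/mL BSA and 0.4 mg/ml salmon testes DNA. Antibodies against each partner (one per run) detected bound dimers, and fluorescence scans were regression-normalized. Binding z-scores take the random background probes as reference.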

Sequence | PBM binding z-score
CGTCCAAGGTGAGAGAGGTCAGTGAATGCCGAGT | 3.46
ACACGGAGGACAAAGGTCAGAGCTACGCCAGTGA | 4.58
AGTCAAAGTTCGTCTAGGTAACGTAAGATATGCT | 2.54
AAAACAGGGTCACTAGGCCAGAGTAGGTACGAAT | 4.18
ACAGACAGGTGAGTGAAGGTAATTCAGCTGGACG | 0.49
ATCTCTAGGTAACCAAGTTCAATGAATGCCGAAC | 1.43
GGAACGAGGGCAAGTTGATAGCGGAGTTTGATGG | 2.53
ACCATTAGTTGAGACGAGGGCAACCGATAGGTTG | 1.18
ATATGTAGGTTATCGGTTCATTCAGTTTGCGCAT | 1.32
AGAATGAGGTTAAGAACAGGGAAACAGAATACAT | 1.87
TCTCGGAGGCCACGAAAGGTCAGAGCTCGACATC | 4.24
TCTAGTTGGTCAAAGGTCATACACTCGAAATGCG | 4.73
CTAACTAGGTCAAGGACAGTGAATCTCCGCACGC | 4.08
TTGCCTAGGTCAGATCGGGCCAGTATACGCTATA | 3.07
ACTACTTGGTCAGCTGAGGTCACACACAATTCGG | 3.59
CGTCCAAGGTCAGCAAGTCAGTGAAAGCGACGTG | 4.99
CCTTTCGGGTCACGAGGTTATAGCACGACGAGCG | 4.99
CGTCAAAATTCAACTAAGGTAACGTAAAGCACGC | 0.577
